From PubChem BioAssay (NCATS)
Results filed as inconclusive are left out. Where a call stands in place of a potency, no number is given. The source made the active and inactive calls. Unless noted, the call rests on the fitted dose curve; in most records, active means well fitted curve in the direction sought with a large enough effect; inconclusive means small, poorly fitted or top-dose-only effect, or another doubt; inactive means no such curve, though single readings can be large; an effect the other way counts as inactive or inconclusive.

Tests used:
[1] = qHTS for Inhibitors of the Functional Ribonucleoprotein Complex (vRNP) of Lassa (LASV) Arenavirus: Viability assay - alamar blue signal for LASV Primary Screen (AID 1347083; calls by dose curve; tested in HEK293 reporter line; further: nearly all actives have a fitted effect of over 80% in size; further: potency means the concentration at half of the fitted maximal effect)
[2] = target: Nucleoprotein (Lymphocytic choriomeningitis virus (strain Armstrong)) (UniProt P09992); assay: qHTS for Inhibitors of the Functional Ribonucleoprotein Complex (vRNP) of Lymphocytic Choriomeningitis Arenaviruses (LCMV): LCMV Primary Screen - GLuc reporter signal (AID 1347086; calls by dose curve; further: nearly all actives have a fitted effect of over 70% in size; further: potency means the concentration at half of the fitted maximal effect)
[3] = qHTS of pediatric cancer cell lines to identify multiple opportunities for drug repurposing: Primary screen for TC32 cells (AID 1347089); further: nearly all actives have a fitted effect of over 60% in size; further: potency means the concentration at half of the fitted maximal effect
How it was run: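 In the primary qHTS, MIPE compounds were tested at 11 concentrations (0.78 nM to 46 µM) and NPC compounds at 8 (0.59 nM to 46 µM) on TC32 cells for 48 h. CellTiter-Glo luminescence gave viability.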

[4] = qHTS of pediatric cancer cell lines to identify multiple opportunities for drug repurposing: Primary screen for SJ-GBM2 cells (AID 1347091); further: potency means the concentration at half of the fitted maximal effect
How it was run: (§1)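 Eight- or eleven-point concentration series, 48 h treatment at 37 degrees C in growth media; readout CellTiter-Glo luminescence. Potency and efficacy were taken from the concentration-response curves.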

[5] = qHTS of pediatric cancer cell lines to identify multiple opportunities for drug repurposing: Primary screen for NB-EBc1 cells (AID 1347095); further: potency means the concentration at half of the fitted maximal effect
How it was run: (§2)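 ATP-based luminescence (CellTiter-Glo) quantifies viability after a 48-hour exposure. Compounds are dosed across 8 or 11 final concentrations; DMSO and 2.3 µM bortezomib serve as controls.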

[6] = qHTS of pediatric cancer cell lines to identify multiple opportunities for drug repurposing: Primary screen for DAOY cells (AID 1347090); further: nearly all actives have a fitted effect of over 55% in size; further: potency means the concentration at half of the fitted maximal effect
How it was run: as §1

[7] = qHTS of pediatric cancer cell lines to identify multiple opportunities for drug repurposing: Primary screen for A673 cells (AID 1347092); further: nearly all actives have a fitted effect of over 45% in size
How it was run: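 48 h compound exposure, A673, 500-1,000 cells/well, 37 degrees C/5% CO2. MIPE: 11-point, 0.78 nM-46 µM; NPC: 8-point, 0.59 nM-46 µM (final). Readout CellTiter-Glo luminescence after 15 min RT.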

[8] = qHTS of pediatric cancer cell lines to identify multiple opportunities for drug repurposing: Primary screen for BT-37 cells (AID 1347094); further: series mostly up to about 57 µM
How it was run: as §2

[9] = qHTS of pediatric cancer cell lines to identify multiple opportunities for drug repurposing: Primary screen for SK-N-MC cells (AID 1347093); further: potency means the concentration at half of the fitted maximal effect
How it was run: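 Metabolically active cells were quantified by ATP-dependent luminescence (CellTiter-Glo, 15 min at room temperature) following 48 h treatment. Cells had been plated at 500-1,000 per well and settled for 5 h beforehand.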

Chain of Nucleoprotein (Lymphocytic choriomeningitis virus (strain Armstrong)) (P09992 whole entry, looked up): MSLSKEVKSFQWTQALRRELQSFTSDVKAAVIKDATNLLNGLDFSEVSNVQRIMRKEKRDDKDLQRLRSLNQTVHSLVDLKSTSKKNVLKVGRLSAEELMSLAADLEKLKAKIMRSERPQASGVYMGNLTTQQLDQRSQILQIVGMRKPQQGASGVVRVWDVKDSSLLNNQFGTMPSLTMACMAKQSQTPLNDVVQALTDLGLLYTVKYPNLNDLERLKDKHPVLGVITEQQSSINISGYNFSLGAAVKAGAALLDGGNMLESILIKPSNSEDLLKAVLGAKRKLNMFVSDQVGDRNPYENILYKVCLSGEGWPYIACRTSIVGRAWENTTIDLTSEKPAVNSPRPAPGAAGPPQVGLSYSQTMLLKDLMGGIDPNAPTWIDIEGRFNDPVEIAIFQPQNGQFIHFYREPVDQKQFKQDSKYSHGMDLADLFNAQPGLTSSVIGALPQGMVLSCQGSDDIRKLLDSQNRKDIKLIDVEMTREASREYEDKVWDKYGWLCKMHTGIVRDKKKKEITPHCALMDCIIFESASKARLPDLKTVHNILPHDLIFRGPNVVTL

SMILES: Cn1cc(-c2ccc3nnc(Sc4ccc5ncccc5c4)n3n2)cn1
- Potency [1]: inactive
- Potency [2]: inactive

SMILES: CCn1c(-c2nonc2N)nc2cnc(Oc3cccc(NC(=O)c4ccc(OCCN5CCOCC5)cc4)c3)cc21
- Potency [1]: 12200 nM (active)
- Potency [2]: 17200 nM (active)

SMILES: Nc1nc(-c2nn(Cc3ccccc3F)c3ncccc23)nc(N)c1N1CCOCC1
- Potency [1]: inactive
- Potency [2]: inactive

SMILES: Cc1c(N)nc([C@H](CC(N)=O)NC[C@@H](N)C(N)=O)nc1C(=O)N[C@H](C(=O)N[C@@H](C)[C@H](O)[C@@H](C)C(=O)N[C@@H](C(=O)NCCc1nc(-c2nc(C(=O)NCCC[S+](C)C)cs2)cs1)[C@@H](C)O)C(O[C@H]1O[C@H](CO)[C@H](O)[C@@H](O)[C@@H]1O[C@H]1O[C@H](CO)[C@@H](O)[C@H](OC(N)=O)[C@H]1O)c1cnc[nH]1 (stereo partly drawn)
- Potency [1]: 7690 nM (active)
- Potency [2]: inactive
- Potency [3]: 4150 nM (active)
- Potency [4]: 1480 nM (active)
- Potency [5]: 1320 nM (active)

SMILES: CN[C@@H](C)C(=O)N[C@H]1CCCC[C@H]2CC[C@@H](C(=O)N[C@@H](c3ccccc3)c3cn(CCCCc4ccc(CCCCn5cc([C@@H](NC(=O)[C@@H]6CC[C@@H]7CCCC[C@H](NC(=O)[C@H](C)NC)C(=O)N76)c6ccccc6)nn5)cc4)nn3)N2C1=O
- Potency [1]: 19300 nM (active)
- Potency [2]: inactive

SMILES: CC1(C)CC/C(=C/c2ccc(Cl)cc2)C1(O)Cn1cncn1 (stereo not drawn)
- Potency [1]: inactive
- Potency [3]: inactive
- Potency [6]: inactive
- Potency [7]: inactive
- Potency [8]: inactive
- Potency [5]: inactive

SMILES: CC=C(C)C(=O)N[C@@H](c1ccccc1)[C@@H](O)C(=O)O[C@H]1C[C@@]2(O)[C@@H](OC(=O)c3ccccc3)[C@@H]3[C@]4(OC(C)=O)CO[C@@H]4C[C@H](O)[C@@]3(C)C(=O)[C@H](OC(C)=O)C(=C1C)C2(C)C
- Potency [1]: 3.4 nM (active)
- Potency [3]: 1.3 nM (active)
- Potency [6]: 3.7 nM (active)
- Potency [9]: 1 nM (active)
